An excerpt weighted towards active compounds, which were near 4.9% of everything screened.
HSF1 activator: increases HSF-1 driven luciferase reporter signal; NIH3T3-HGL HSF-1 luciferase reporter, MG132, 8 h; 100% = twice DMSO control signal; activation, % at 9 µM; 300,000 tested, 1.7% active;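 active = mean replicate activation of at least 50% with a set share of replicates each reaching 50%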
Platelet DG rel: modulates dense granule release in human platelets. inhibition, %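 (compounds screened at 7.5 µM in platelet-rich plasma)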. 300,000 tested, 0.22% active. human platelet-rich plasma, SFLLRN dense granule ATP release, luminescence;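 active = mean replicate score, as percent of positive control, at or above 50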
MPTP inh: permeability transition pore inhibition | isolated mouse mitochondria, Ca2+ swelling absorbance, 30 min | inhibition, % at 10 µM | 360,000 tested, 1.4% active | AID 602449;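 active = inhibition of 50% or more, scaled per plate between neutral and stimulator controls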
HSP90 refold inh: inhibitors of HSP90 luciferase refolding in rabbit reticulocyte lysate; luciferase refolding luminescence, 3 h; inhibition, % at 5.6 µM; 290,000 tested, 0.91% active; AID 1789;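 active = inhibition above the screen-wide mean plus 3 SD, computed separately per campaign, cut at about 16% in these data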;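 note: inhibitors lower the luminescence because luciferase stays unfolded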
HSF1 inhib: HSF1 inhibition | NIH3T3-HGL HSE-luciferase, MG132-induced, luminescence 8 h; active compounds read low | activity change, negative = inhibition, % at 7.5 µM (by protocol) | 300,000 tested, 0.77% active | AID 2098;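 active = more than half of replicate wells show activity change below -50%, luminescence cut by over half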;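 note: luciferase reports HSF-1 transcriptional activity via heat shock element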
dFosB act: mouse delta FosB homodimer activation; purified delta FosB, TAMRA-CDK5 oligo fluorescence polarization; percent of positive-control signal above neutral wells; activation, % at 25 µM; 340,000 tested, 0.99% active;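 active = mean activation above about 17%, with every replicate also reaching it, limit read from the data, passing the limit was not always enough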
Target sequence (P13346 whole entry, looked up): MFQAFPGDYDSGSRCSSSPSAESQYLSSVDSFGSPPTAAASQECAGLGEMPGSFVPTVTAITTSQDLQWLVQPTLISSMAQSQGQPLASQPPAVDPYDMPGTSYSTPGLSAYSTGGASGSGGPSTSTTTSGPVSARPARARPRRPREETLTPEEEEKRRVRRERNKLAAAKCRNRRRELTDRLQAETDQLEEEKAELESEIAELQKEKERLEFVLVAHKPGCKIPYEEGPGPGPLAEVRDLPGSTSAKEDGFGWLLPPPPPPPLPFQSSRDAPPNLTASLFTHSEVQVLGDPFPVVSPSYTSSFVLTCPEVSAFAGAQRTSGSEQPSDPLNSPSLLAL
HSP90 confirm: HSP90 inhibition, confirmation assay. AID 1846. rabbit reticulocyte lysate, luciferase refolding luminescence, 3 h. shares compounds with HSP90 refold inh. inhibition, % at 5.9 µM. 2,300 tested, 64% active; in the data active = inhibition above about 18%
FLuc counter: firefly luciferase inhibition, HSP90 counter-screen; shares compounds with HSP90 refold inh; AID 1847; purified native firefly luciferase, luminescence; 2,300 tested, 48% active; inhibition, % at 5.9 µM;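 active = inhibition above the mean inhibition of all tested sample wells plus 3 SD, cut at about 10% in these data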
Each line names hits and unclear results; the compound was inactive in the other large screens (follow-up assays come after a bar, where shown).

N/C(=N\OC(=O)c1cccc(F)c1)c1ccccn1	HSP90 refold inh 31 | HSP90 confirm 16 | FLuc counter 68
CSc1ccccc1OCc1cc(C(=O)N(Cc2nccn2C)C(C)C)no1	none
COc1ccccc1OCc1ccc(C(=O)N(C)c2ccccc2)o1	HSP90 refold inh 32 | HSP90 confirm inactive | FLuc counter inactive
Nc1nnc(-c2ccccc2[N+](=O)[O-])o1	HSP90 refold inh 30 | HSP90 confirm inactive | FLuc counter inactive
COc1ccccc1C(=O)NC(=S)N1CCCc2ccccc21	HSP90 refold inh 18, HSF1 inhib -61 | HSP90 confirm 20 | FLuc counter 13
CN(C)c1ccc(C(O)Cc2nc3ccccc3n2C)cc1 (configuration not stated)	HSP90 refold inh 46.3 | HSP90 confirm inactive | FLuc counter inactive
C=CCn1c(NS(=O)(=O)c2ccccc2)c(S(=O)(=O)c2ccc(C)cc2)c2nc3ccccc3nc21	HSP90 refold inh 22 | HSP90 confirm 52 | FLuc counter inactive
COc1cccc(C(=O)NCCOc2cc(C)cc(C)c2)c1	none
CCC1(c2ccc(F)cc2)NC(=O)N(CC(=O)N(C)C2CCS(=O)(=O)C2)C1=O (configuration not stated)	none (no result: HSP90 refold inh)
COc1ccc(CCN(C)C(=O)c2cc(S(=O)(=O)N3CCCCC3)ccc2Cl)cc1OC	none (no result: HSP90 refold inh)
O=C(Nc1ccc2nc3n(c(=O)c2c1)CCCCC3)c1cc([N+](=O)[O-])ccc1F	HSP90 refold inh 33.8, HSF1 inhib -67.6 | HSP90 confirm inactive | FLuc counter inactive
CCOC(=O)c1cccc(-c2ccc(C=O)o2)c1	none
CCc1noc(C)c1C(=O)N(CCOC)c1c(N)n(CC(C)C)c(=O)[nH]c1=O	none
CCCc1nc(SCC(=O)Nc2nc3c(s2)CCCC3)c2ccccc2n1	HSP90 refold inh 18.9 | HSP90 confirm inactive | FLuc counter inactive
CC(C)(C)C1CCSC2=NCCC[C@]2(c2ccccc2)C1 (some centres not stated)	none (no result: HSF1 activator, Platelet DG rel, HSP90 refold inh, HSF1 inhib, dFosB act)
Cc1ccc(N2C(=O)CC(N3CCN(c4ccccn4)CC3)C2=O)cc1 (configuration not stated)	none
CCc1ccc(/C=C2\SC(N3CCCC3)=NC2=O)cc1	HSP90 refold inh 26 | HSP90 confirm inactive | FLuc counter 12
CC(=O)c1c(C)[nH]c(C(=O)OCCOc2ccccc2)c1C	HSP90 refold inh 34 | HSP90 confirm 55 | FLuc counter 57
CN(C)c1ccc(/C=C/c2nc3ccccc3c(=O)[nH]2)cc1	HSP90 refold inh 59 | HSP90 confirm 76 | FLuc counter 73
CCOC(=O)N1CCN(C(=O)CNS(=O)(=O)c2c(C)cc(C)cc2C)CC1	none
COc1ccc(-c2csc(-c3ccc(C(=O)O)cc3)n2)cc1	HSP90 refold inh 19 | HSP90 confirm 39 | FLuc counter inactive
Cc1cccc(/C(N)=N/OC(=O)c2cccnc2)c1	none
CC1CC(=O)N(CC(=O)NCc2ccc3c(c2)OCO3)c2ccccc2S1 (configuration not stated)	none
O=C(Nc1ccc(NC(=O)c2ccc(Cl)cc2Cl)cc1)c1cccs1	none
COc1ccc(-c2csc(Nc3ccc(S(N)(=O)=O)cc3)n2)cc1OC	HSP90 refold inh 23 | HSP90 confirm inactive | FLuc counter inactive
S=C(Nc1ccc(Cl)cc1Cl)Nc1ccccc1Oc1ccccc1	none
CC(C)CC1C(=O)N(Cc2cn(Cc3ccco3)nn2)CCS(=O)(=O)N1Cc1ccc(-c2ccncc2)cc1 (configuration not stated)	none (no result: HSF1 activator, Platelet DG rel, HSP90 refold inh, HSF1 inhib, dFosB act)
Cc1ccc([N+](=O)[O-])cc1NC(=O)c1ccccc1	none
Cc1cc(C)c(S(=O)(=O)Nc2ccc(Cl)cn2)c(C)c1	none
Cc1ccnc(NC(=O)/C=C/c2ccccc2Cl)c1	HSP90 refold inh 35 | HSP90 confirm 58 | FLuc counter 47
COc1cc(C2Nc3ccccc3C(=O)N2c2ccc3c(c2)OCCO3)ccc1OCC(C)C (configuration not stated)	HSP90 refold inh 45 | HSP90 confirm inactive | FLuc counter inactive
CC(=O)c1sc(-c2ccc(Cl)cc2)cc1N	HSP90 refold inh 18.0 | HSP90 confirm inactive | FLuc counter inactive
CCOC(=O)c1ccc(-c2ccc(C=O)o2)cc1	HSP90 refold inh 30 | HSP90 confirm 52 | FLuc counter inactive
C=CCn1c(C)cc(C(=O)COc2ncnc3sccc23)c1C	HSP90 refold inh 18 | HSP90 confirm 45 | FLuc counter 33
C[C@H](NC(=O)c1nc[nH]c1C(=O)NCC(=O)OCc1ccccc1)C(=O)OC(C)(C)C	HSP90 refold inh 62.0 | HSP90 confirm inactive | FLuc counter inactive
Nc1nc(-c2ccc(NC(=O)c3ccco3)cc2)cs1	HSP90 refold inh 28 | HSP90 confirm 51 | FLuc counter 46
COc1ccc(/C=N/Nc2ccc(C(=O)O)cc2)cc1OC	HSP90 refold inh 35 | HSP90 confirm 44 | FLuc counter 29
CC(C)n1cnnc1SCC(=O)NC(=O)c1ccccc1	none (no result: HSP90 refold inh)
O=C1c2ccccc2NC(c2ccc3c(c2)OCCO3)N1c1ccc2c(c1)OCCO2 (configuration not stated)	HSP90 refold inh 22 | HSP90 confirm 17 | FLuc counter inactive
CCOC(=O)c1c(C)oc2c1c(C=NCC1CCCO1)c(O)c1ccccc12 (configuration not stated)	HSP90 refold inh 18.7 | HSP90 confirm inactive | FLuc counter inactive
COc1ccc(-c2c(C)nc3c(-c4ccc(F)cc4)cnn3c2N)cc1	HSP90 refold inh 17 | HSP90 confirm 16 | FLuc counter 11
O=c1[nH]c(/C=C/c2ccccn2)nc2ccccc12	none
CCc1sc(C(=O)Nc2ncccc2O)cc1C	HSP90 refold inh 22 | HSP90 confirm 52 | FLuc counter 42
CN1C(=O)c2ccc(NC(=S)NC(=O)C(C)(C)C)cc2C1=O	none
COc1ccc(NS(=O)(=O)c2ccc(-n3nnc4ccccc43)c([N+](=O)[O-])c2)cc1	none
CCN=c1scc(-c2ccc3c(c2)NC(=O)CO3)n1N=C1CCCC1	none
CCOc1ccc(Cl)cc1S(=O)(=O)NC1CCCC1	none
Cc1cccc(C(=O)NCC(=O)Nc2ccncc2)c1	none (no result: HSP90 refold inh)
Cc1[nH]c2ccc(F)cc2c1CCN(Cc1cccnc1)C(=S)Nc1ccccc1	none
COc1cccc(N2CCN(C(=O)c3ccc4ccccc4c3)CC2)c1	none (no result: HSF1 activator, Platelet DG rel, HSP90 refold inh, HSF1 inhib)
CCCN(S(=O)(=O)c1ccccc1F)S(=O)(=O)c1ccccc1Br	none
O=C1C2CCCCN2C(=O)N1CCCCN1CCN(c2cccc(Br)c2)CC1 (configuration not stated)	none

Screening data deposited in PubChem BioAssay by several laboratories.
